# TrxR1 inh = inhibitors of rat thioredoxin reductase 1; 390,000 compounds, 1% hits; Potency, µM (series often up to 114 µM), without a hit: at the highest dose activity change, negative = inhibition, most hits filed as inhibitors; AID 588453; O89049; recombinant rTrxR1, NADPH fluorescence consumption, selenite substrate; also: nearly all actives have a fitted effect of over 65% in size
#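 Rat TrxR1 (90 nM in the dispensed reagent) was pre-reduced with 400 uM NADPH for 5 min at room temperature, then incubated with compound for 15 min. After 400 uM selenite was added, NADPH fluorescence (Ex 340/Em 450 nm) was followed for 8 min.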
# TrxR1 substrate = substrates of rat thioredoxin reductase 1. O89049. Potency, µM (doses to about 114 µM), for inactives: top-dose activity change, negative = substrate turnover. AID 588456. purified TrxR1 substrate turnover, NADPH consumption readout. 390,000 compounds, 0.01% hits; also: nearly all actives have a fitted effect of over 50% in size
#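 Rat TrxR1, dispensed at 90 nM, was prereduced with 400 uM NADPH (final) for 5 min at ~22 deg C, then incubated with compound 15 min before 400 uM selenite. A first-read NADPH fluorescence drop versus no-compound background flagged substrates.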
# Eya2 inh = Eya2 (human) phosphatase inhibition | recombinant Eya2, OMFP fluorescence dephosphorylation (OMFP is methylfluorescein phosphate) | Potency, µM (titrated, usually from 76.9 µM), for the others: top-dose activity, negative = inhibition, hits mostly inhibitors | 330,000 compounds, 0.006% hits | AID 488837
#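 Eya2 (0.2 uM) preincubated 10 min at ambient with compound, then OMFP substrate added at 50 uM; 10 min reaction in 50 mM HEPES pH 7.5, 50 mM NaCl, 5 uM MgCl2, 0.05% BSA, 1 mM DTT. Fluorescence read at Ex 485/Em 525 nm.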
# RGS4 inhibitor = blocks human RGS4-accelerated GTP hydrolysis; Transcreener GDP fluorescence polarization, RGS4-accelerated GTP hydrolysis; Potency, µM (doses to about 114 µM), inactives show at the top dose activity change, negative = inhibition, most hits filed as inhibitors; 390,000 compounds, 0.039% hits; also: nearly all actives have a fitted effect of over 75% in size
#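 MLSMR compounds (23 nl, pin-transferred) preincubated 10 min at room temperature with a 500nM (2x) first reagent, then RGS4 at 900nM (2x) plus Transcreener GDP mix added; fluorescence polarization (620/688 nm) read before and after 90 min at 30 °C.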
# IDH1 R132H inh = blocks human mutant IDH1 R132H enzyme; IDH1-R132H enzyme, NADPH consumption, diaphorase/resazurin fluorescence; Potency, µM (doses to about 76.6 µM), without a hit: top-dose activity change, negative = inhibition, most hits filed as inhibitors; 390,000 compounds, 0.093% hits; AID 602179; also: nearly all actives have a fitted effect of over 65% in size
# Target sequence (O75874 whole entry R132H, stated change not applied): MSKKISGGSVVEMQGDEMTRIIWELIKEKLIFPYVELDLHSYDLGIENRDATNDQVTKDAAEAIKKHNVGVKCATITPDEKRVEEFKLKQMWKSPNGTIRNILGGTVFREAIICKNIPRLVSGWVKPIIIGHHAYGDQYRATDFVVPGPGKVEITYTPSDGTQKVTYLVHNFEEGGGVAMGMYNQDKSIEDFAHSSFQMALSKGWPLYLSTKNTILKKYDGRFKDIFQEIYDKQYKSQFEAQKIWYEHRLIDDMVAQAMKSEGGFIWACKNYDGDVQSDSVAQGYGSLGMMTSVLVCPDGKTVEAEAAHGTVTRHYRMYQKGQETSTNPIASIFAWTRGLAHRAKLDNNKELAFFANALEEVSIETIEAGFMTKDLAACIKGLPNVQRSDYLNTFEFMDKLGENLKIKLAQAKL
#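 IDH1-R132H (0.5 ug/mL) preincubated 30 min with compound, then NADPH (0.016 mM) and alpha-KG (2 mM) added; 80 min at RT, pH 7.5. Remaining NADPH coupled via diaphorase/resazurin to fluorescence (540/590 nm); concentration-response curves normalized to no-enzyme control.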
# Starred values were filed as active, the others as inactive; ? = inconclusive; . = not tested or not shown; ! = not confirmed by another sample; [ ] = remark or other dose. This is a sample that favours compounds with a hit; in the whole collection about 1.1% have one here. Calls follow the shape of the dose curve; as a rule, active = well fitted curve in the direction sought with a large enough effect; inconclusive = small, poorly fitted or top-dose-only effect, or another doubt; inactive = no such curve, though single readings can be large; an effect the other way counts as inactive or inconclusive. % is scaled to controls: 0 for no effect and ±100 for the full control effect; potency is read from the fitted curve at half-maximal effect.
SMILES,TrxR1 inh,TrxR1 substrate,Eya2 inh,RGS4 inhibitor,IDH1 R132H inh
CCN1C(=O)C=CC1=O,11µM*!,-3%[57.1 µM],5%,11%[56.9 µM],.
[O-]/[N+](=C\c1ccncc1)c1ccc(Br)cc1,35µM*,-5%,-5%,?,9%
CC(C)Cn1cnc2c(SCc3ccccc3Cl)nc(N)nc21,-11%,-16%,.,14%,1%
O=[N+]([O-])c1cccnc1S(=O)(=O)c1ccccc1,1.1µM*,1%,9%,-34%,1%
C=C(C)C(O)Cc1c(OC)ccc(C(=O)/C=C/c2ccc(O)cc2)c1O (stereo unspecified),1%,-10%,10%,-8%,-9%
COc1ccc(NC(=O)CSc2oc(-c3ccc(C)cc3)nc2S(=O)(=O)c2ccc(C)cc2)c(OC)c1,50µM*,7%[2.29 µM],.,-17%,3%
O=C(/C=C/c1ccccc1)CCN1CCCCC1,?,-5%[57.1 µM],.,-101%,5%
CCOC(=O)[C@H]1[C@H]2COc3ccc(Cl)cc3[C@@H]2N2C(=O)CN(Cc3ccc(F)cc3)C(=O)[C@@]12C,10%,1%,0%,-38%,0%
CC(=O)Nc1ccc(NC(=O)C2CCC(N3C(=O)C4C5C=CC(C6CC56)C4C3=O)CC2)cc1 (stereo unspecified),25µM*,2%,11%,?,-6%
O=C(NCc1ccco1)C(c1ccncc1)N(C(=O)Cc1cccs1)c1ccccc1 (stereo unspecified),-19%,-8%,3%,-16%,-9%
CCc1ccccc1OCCCCN1CCCCC1,7%[57.1 µM],-10%,-9%,38%,7%
O=C(NCCc1nnc2ccc(SCC(=O)N3CCCC3)nn12)c1ccc(F)cc1,-12%,-10%,-11%,-12%,0%
CC(=O)N1/C(=C/c2ccc(N(C)C)cc2)C(=O)c2ccccc21,40µM*,-5%,-15%,?,14%
Cc1cccc(OCC(=O)NN2C(=O)C3C4C=CC(O4)C3C2=O)c1 (stereo unspecified),7%[57.1 µM],3%[57.1 µM],7%,5%,2%
Cc1[nH]c2ccccc2c1C(c1ccccn1)N1CCC(C(N)=O)CC1 (stereo unspecified),1.6µM*,5%,-11%,?,9%
COc1cc(C(C#N)N2CCC(c3ccccc3)=N2)ccc1O (stereo unspecified),22µM*,-4%,4%,-23%,9%
CN(C(=O)COC(=O)c1nc(Cl)c(Cl)c(Cl)c1Cl)C1CCS(=O)(=O)C1 (stereo unspecified),14µM*,8%[57.1 µM],-2%,-16%,-1%
CN(Cc1ccccc1)C(=O)c1nc2ccccn2c1CNCCCOc1cccnc1,-7%,2%,-7%,11%,-5%
NC(=O)c1cc[n+](CC2=C(C(=O)O)N3C(=O)[C@@H](NC(=O)[C@@H](c4ccccc4)S(=O)(=O)[O-])[C@H]3SC2)cc1,45µM*,13%[57.1 µM],5%,?,.
CCOc1ccc(N/C(N)=N/c2nc(CSc3nnc(C)s3)cc(=O)[nH]2)cc1,-1%,5%,6%,-6%,7%
CN(C)CC/C=C1\c2ccccc2COc2ccccc21,32µM*!,6%[57.1 µM],5%,21%[56.9 µM],-6%
CC(=O)NNC(=S)NC(=O)c1cccc([N+](=O)[O-])c1,50µM*,5%,-2%,-15%,7%
COc1cc(N2C(=O)C=CC2=O)ccc1N1C(=O)C=CC1=O,0.5µM*,1%[11.4 µM],.,?,2%
CCOC(=O)C1CCN(c2c(NCCN(CC)c3ccccc3)c(=O)c2=O)CC1,6%,-2%,2%,10%,-6%
O=C1CC(Sc2ncccn2)C(=O)N1c1ccccc1 (stereo unspecified),-17%,-5%,0%,-2%,1%
CC1CCCCC1NC(=O)NC(=O)COC(=O)c1nccnc1N (stereo unspecified),?,413%,-27%,-11%,1%
CCOC(=O)c1cc(C#N)c(=S)[nH]c1C,7.9µM*,-7%,-19%,?,-2%
COc1ccc(CCn2c(=N)c(S(=O)(=O)c3ccccc3)cc3c(=O)n4ccccc4nc32)cc1,19%,-1%,2%,-12%,3%
COc1ccc(C(=O)CSc2ccc(-c3ccco3)nn2)cc1,?,-8%,0%,-31%,7%
O=C(O)C1Nc2ccccc2C2C=CCC12 (stereo unspecified),3.5µM*,-5%,.,?,.
